# Compound activity: PubChem, National Center for Advancing Translational Sciences (NCATS)
# SARS PLP yeast = blocks SARS-CoV papain-like protease in a yeast assay | S. cerevisiae expressing SARS-CoV PLpro, growth rescue | actives 0.19% (n = 330,000) | Potency, µM (series often up to 32.9 µM), hits mostly activators | AID 485353; calls by dose curve; further: nearly all actives have a fitted effect of over 55% in size
# CHX counter = counter-screen hit for Shiga toxin inhibitors, cycloheximide. cell reporter, cycloheximide protein synthesis inhibition counterscreen. max response, %. actives 12% (n = 300,000); in the data active means max response mostly above about 13%, no sharp cut-off; inactive means mostly below about 14%; further: read at 38.3 µM for the half of the compounds with a filed dose
# Pf growth 96h = P. falciparum growth inhibition at 96 hour, primary screen for plastid delayed-death inhibitors; actives 6.9% (n = 320,000); Potency, µM (titrated, usually from 28.7 µM), actives largely listed as inhibitors; P. falciparum luciferase reporter growth, 96 h
#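 Infected RBCs, 2% Hct / 0.05% parasitemia final; luciferase-reporter P. falciparum; cpd 96 h, 37 C, 5% CO2; luciferase detection reagent; luminescence.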
# Shiga toxin inh = inhibitors of Shiga toxin in Vero cells | Vero cells, Shiga toxin protein synthesis inhibition reporter | inhibition, % at 38.7 µM | actives 9.2% (n = 290,000) | AID 2315; in the data active means inhibition mostly above about 28%, no sharp cut-off; inactive means mostly below about 43%
# AMA1 RON2 block = disrupts binding of P. falciparum AMA1 to RON2; AlphaScreen AMA1-biotinylated RON2 peptide binding; actives 0.2% (n = 360,000); AID 720542; Potency, µM (titrated, usually from 58.2 µM), actives largely listed as inhibitors; further: nearly all actives have a fitted effect of over 45% in size
#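 AMA1 (3D7) with his tag at 25 nM final met compounds first, then biotinylated RON2 peptide at 25 nM; detection used donor plus acceptor beads, 10 µg/mL apiece, read by AlphaScreen after 30 min at room temperature.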
# Pf growth 48h = P. falciparum growth inhibition at 48 hours (one generation); P. falciparum luciferase growth in erythrocytes, 48 h; Potency, µM (highest dose often 28.7 µM), hits mostly inhibitors; actives 5.9% (n = 310,000); AID 504832
#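 Erythrocytes infected with P. falciparum carrying an integrated firefly luciferase reporter (2% hematocrit, 0.1% parasitemia final) were exposed to compounds in RPMI 1640 with 0.5% Albumax at 37 C, 5% CO2. Growth inhibition was scored as reduced luminescence.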
# Hits are given with their value; – = inactive; ? = inconclusive; · = no result given; [ ] = remark or other dose. Most compounds without a hit are left out; they make up all but 19% or so of the library. Unless noted, the call rests on the fitted dose curve; in most records, active means well fitted curve in the direction sought with a large enough effect; inconclusive means small, poorly fitted or top-dose-only effect, or another doubt; inactive means no such curve, though single readings can be large; an effect the other way counts as inactive or inconclusive.
SMILES,SARS PLP yeast,CHX counter,Pf growth 96h,Shiga toxin inh,AMA1 RON2 block,Pf growth 48h
O=C(Nc1cccc2cccnc12)c1cc(F)c(F)cc1Cl,–,29,–,·,–,–
O=C(O)c1ccc(-c2ccccn2)s1,–,45,–,29,–,–
CCS(=O)(=O)N1CCN(S(=O)(=O)c2ccc(Cl)s2)CC1,–,–,–,–,–,–
O=C(CN1CCCCCCC1)N/N=C/c1ccc(F)c(F)c1,–,–,–,–,–[2.32 µM],–
CCc1nnc(NC(=O)CSc2nnc(CNc3ccc(C)cc3)n2C)s1,–,–,–,–,–,–
O=C(COC(=O)c1cccc(NC(=O)c2ccco2)c1)c1ccc(Br)cc1,–,79.8,–,116.7,–,–
CCC1(CC)C(=O)C2=C3C1[C@H](C(=O)OC)CC(C(=O)OC)C[C@H]3[C@H]1C(=O)N(C)C(=O)[C@H]1[C@H]2C (stereo partly drawn),·,–,·,–,·,·
C=CC(=O)NCCCc1cc(C(C)(C)C)c(O)c(C(C)(C)C)c1,–,–,–,–,–,12µM
COC(=O)C(C)n1cnc2c(nnn2-c2ccc(OC)cc2)c1=O (stereo not drawn),–,–,4.1µM,–,–,–
CC(C)(C)OC(=O)NCCCCCNC(=O)c1ncn2c1c(=O)[nH]c1ccccc12,·,·,·,·,–,·
Cc1ccc(NC(=S)N2CCN(Cc3ccccc3)CC2)c(C)c1,–,–,?,–,–,–
CC(C)NC(=O)c1nc2c(nnn2Cc2cccc(Cl)c2)c(=O)[nH]1,–,–,–,–,–,–
CC(C)(C)Cc1c(-c2cccc(Br)c2)nc2ccc(Br)cn12,·,·,·,·,–,·
O=C(O)CCC(=O)N1N=C(c2ccccc2)CC1c1ccc2nccnc2c1 (stereo not drawn),–,–,–,–,–,–
COc1ccccc1OCCCn1c(=O)sc2ccccc21,–,28,–,–,–,–
Cc1ccc(N/N=C(\C#N)C(N)=S)cc1C,–,–,–[5.75 µM],–,–,–[5.75 µM]
O=C1/C(=C\c2ccc3ccccc3c2)CCCc2ccccc21,–,60,–,73,–,?
COC(=O)c1c(N2C(=O)CC(Sc3ncccc3C(=O)O)C2=O)sc(C)c1C (stereo not drawn),–,–,–,–,–,–
O=C(Nc1cc(Cl)ccc1N1CCOCC1)c1ccc2c(c1)OCCO2,–,–,–,–,–,?
Cc1cccc(NC(=O)CN2NS(=O)(=O)c3ccccc3C2=O)c1,–,–,·,–,–,–
COc1cc(/C=N\NC(=O)c2ccc(Cl)cc2)ccc1Oc1ccc([N+](=O)[O-])cn1,–,–,–,–,–,–
Cc1cc(NC(=O)COC(=O)c2cccc(OCc3ccccc3)c2)no1,–,–,–,–,–,–
CC(Cc1cccs1)NC(=O)Nc1ccccc1 (stereo not drawn),–,–,2.9µM,64,–,–
COc1cc(/C=N/Nc2ccc(Cl)c(C(=O)O)c2)ccc1OC(=O)c1cccs1,–,–,–,–,–,–
Cc1c(NC(=O)c2cccc(NC(=O)COc3ccc(C#N)cc3)c2)c(=O)n(-c2ccccc2)n1C,–,·,–,·,–,–
SMILES,SARS PLP yeast,CHX counter,Pf growth 96h,Shiga toxin inh,AMA1 RON2 block,Pf growth 48h
Oc1c(C(Nc2nc3ccccc3s2)c2ccco2)ccc2cccnc12 (stereo not drawn),–,–,?,–,–,0.1µM
c1cncc(CN2CCN(c3cc(-c4cnc5ccccc5c4)nc4ccnn34)CC2)c1,·,·,·,·,–,·
O=C(NNS(=O)(=O)c1ccc(Br)cc1)c1ccccc1-n1cccc1,–,–,–,–,–,–
CC(C)(C)C(=O)COC(=O)c1cccc(NC(=O)c2ccco2)c1,–,26.8,–,–,–,–
c1ccc2c(Nc3nncs3)c3ccccc3nc2c1,–,–,–,–,–,–
CSC[C@H]1CN(Cc2cccnc2)C(=O)[C@@H]1CC(=O)Nc1ccc(Br)cc1,·,·,·,·,–,·
CCOC(=O)N1CCN(C(=O)c2oc3ccc(S(=O)(=O)N4CCCCCC4)cc3c2C)CC1,–,–,?,–,–,12µM
CCOC(=O)c1nc2cc3n(c(C)c-2c1C)C(C)C(C)=C3C (stereo not drawn),–,–,2.3µM,–,–,7.4µM
CCC(C)(C)n1nnnc1C(c1cc2ccc(C)cc2[nH]c1=O)N(Cc1cccnc1)Cc1ccco1 (stereo not drawn),–,–,–,–,–,12µM
CC(=O)OC1(C(C)=O)CCC2C3CC(Cl)C4=CC(=O)CCC4(C)C3CCC21C (stereo not drawn),·,·,·,·,–,·
CCC(=O)Nc1ccc(N/C(N)=N/c2nc(C)cc(C)n2)cc1,–,–,?,–,–,–
Cc1ccc(N/C=C(/C#N)c2ccsc2)cc1C,·,42,–,87,–,–
Cc1cc(OCC(=O)OCC(=O)Nc2ccc(Cl)cn2)ccc1Cl,–,·,–,·,–,–
Cc1csc(SCC(=O)NC(=O)NC2CCCC2)n1,–,–,–[5.75 µM],–,–,–
CC(C)CCOC(=O)C1C(c2ccccc2)C(C(=O)O)C1c1ccccc1 (stereo not drawn),–,–,?,–,–,·
Oc1ccc(-c2csc(-c3cccnc3)n2)c(O)c1,–,34.7,?,111.2,–,–
CCN(C(=O)Cn1c(=O)oc2cc(S(=O)(=O)N3CCCC3)ccc21)c1ccc(OC)cc1,–,–,–,–,–,?
O=C(NC1CC1)c1sc2cc(Cl)ccc2c1Cl,·,·,–,·,–,–
COC(=O)c1sccc1N/N=C/c1cccc(Oc2ccccc2)c1,–,40,–,38,–,–
CCN(C(=O)COC(=O)c1cc(=O)[nH]c2ccccc12)C1CCS(=O)(=O)C1 (stereo not drawn),–,–,?,–,–,?
CCN(Cc1ccccc1)S(=O)(=O)c1ccc(S(=O)(=O)N(Cc2cccc(OC)c2)CC2CCCO2)cc1 (stereo not drawn),–,–,5.2µM,–,–,·
O=C1CCOc2cc(OCc3ccccc3)ccc21,–,33,–,50,–,–
CCCCn1c(O)c(N=Nc2ccccc2O)c2ccccc21,–,·,–,·,–,6.57µM
Cc1ccc(S(=O)(=O)Nc2cc(C(C(=O)OC(C)C)C(=O)C(F)(F)F)c(O)c3ccccc23)c(C)c1 (stereo not drawn),–,–,5.22µM,–,–,13.1µM
CON(C)C(=O)Nc1ccc(Cl)cc1,–,11.5,·,–,–,–
SMILES,SARS PLP yeast,CHX counter,Pf growth 96h,Shiga toxin inh,AMA1 RON2 block,Pf growth 48h
Cc1ccc(C(NC(=O)NC(C)c2ccccc2)C(Cl)(Cl)Cl)cc1F (stereo not drawn),–,–,?,–,–,4.15µM
CCOC(=O)C1CCN(C(=O)c2oc3ccc(S(=O)(=O)N4CC(C)CC(C)C4)cc3c2C)CC1 (stereo not drawn),–,–,–,–,–,2.3µM
Cc1ccc(S(=O)(=O)N2Cc3ccccc3CC2C(=O)Nc2ccc3c(c2)OCO3)cc1 (stereo not drawn),–,30,·,60,–,–
Cc1ccc(N/C(N)=N/c2nc(C)cc(C)n2)cc1,–,–,–,–,–,?
COc1ccc(N2c3ccccc3CN(Cc3ccccc3)CC2Cc2cc(OC)c(OC)c(OC)c2)cc1 (stereo not drawn),·,·,·,·,11.2µM,·
COc1cccc(N=C2CC(C)(C)CC(=O)/C2=C(/O)c2ccccc2)c1,–,–,–,–,–,?
CC1(C(=O)NS(=O)(=O)C2CC2)CCCN(C(=O)Cc2ccc(F)cc2)C1 (stereo not drawn),·,·,·,·,–,·
Cc1ccc(/C=N/NC(=O)c2cccs2)cc1[N+](=O)[O-],–,39.4,–,78.4,–,–
CCCCN(CC)C(=O)c1oc2ccc(S(=O)(=O)N3CCCC3)cc2c1C,–,–,13µM,–,–,?
COCCn1c(-c2ccc(OC)cc2)c(-c2ccc(OC)cc2)oc1=O,–,–,13µM,–,–,8.3µM
O=C(Oc1c(Br)cc(Br)c2cccnc12)N1CCCCC1,–,32.0,?,–,–,–
COc1cc2c(cc1OC)C(=O)Cc1ccc3c(c1CN(C)CC2)OCO3,–,–,?,–,–,9.3µM
C/C(=N\N=c1/sc2ccccc2n1C)c1ccc(N2CCOCC2)cc1,–,22,–,–,–,–
Cc1ccc(OCC(=O)Oc2c(C)cccc2C)cc1,–,–,0.33µM,–,–,–
